Compounds with a hit are over-represented: about 5.7% of the library has one in this group of screens.
PI5P4K alpha inh = qHTS for Inhibitors of phosphatidylinositol 5-phosphate 4-kinase (PI5P4K); AID 652105, 2013; max response, %; PI5P4Kalpha enzyme, ADP-Glo luminescence, 60 min; hits give low values; 330,000 compounds, 1.2% hits; Phosphatidylinositol 5-phosphate 4-kinase type-2 alpha (Homo sapiens), P48426; active means max response of -50% or lower; inconclusive means between -30% and -50%; inactive means -30% or higher; further: value at the top dose of about 77 µM; on the % scale 0 is the no-effect control and ±100 the full control effect
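ADP-Glo luminescence end-point read after a 60 min room-temperature kinase reaction of PI5P4Kalpha plus substrate, initiated with ATP at 5 microM final. Buffer: 0.038 M HEPES pH 7.4, EGTA, 0.1% CHAPS, 5% DMSO.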
BAZ2B block = qHTS Assay for Inhibitors of BAZ2B; 360,000 compounds, 4.4% hits; AlphaScreen BAZ2B-H3K14Ac peptide displacement; Potency, µM (series often up to 114 µM), for inactives: at the highest dose activity change, negative = inhibition, usual class: inhibitors; further: potency means the concentration at half of the fitted maximal effect; on the % scale 0 is the no-effect control and ±100 the full control effect; nearly all actives have a fitted effect of over 60% in size
Target sequence (Q9UIF8 whole entry, looked up): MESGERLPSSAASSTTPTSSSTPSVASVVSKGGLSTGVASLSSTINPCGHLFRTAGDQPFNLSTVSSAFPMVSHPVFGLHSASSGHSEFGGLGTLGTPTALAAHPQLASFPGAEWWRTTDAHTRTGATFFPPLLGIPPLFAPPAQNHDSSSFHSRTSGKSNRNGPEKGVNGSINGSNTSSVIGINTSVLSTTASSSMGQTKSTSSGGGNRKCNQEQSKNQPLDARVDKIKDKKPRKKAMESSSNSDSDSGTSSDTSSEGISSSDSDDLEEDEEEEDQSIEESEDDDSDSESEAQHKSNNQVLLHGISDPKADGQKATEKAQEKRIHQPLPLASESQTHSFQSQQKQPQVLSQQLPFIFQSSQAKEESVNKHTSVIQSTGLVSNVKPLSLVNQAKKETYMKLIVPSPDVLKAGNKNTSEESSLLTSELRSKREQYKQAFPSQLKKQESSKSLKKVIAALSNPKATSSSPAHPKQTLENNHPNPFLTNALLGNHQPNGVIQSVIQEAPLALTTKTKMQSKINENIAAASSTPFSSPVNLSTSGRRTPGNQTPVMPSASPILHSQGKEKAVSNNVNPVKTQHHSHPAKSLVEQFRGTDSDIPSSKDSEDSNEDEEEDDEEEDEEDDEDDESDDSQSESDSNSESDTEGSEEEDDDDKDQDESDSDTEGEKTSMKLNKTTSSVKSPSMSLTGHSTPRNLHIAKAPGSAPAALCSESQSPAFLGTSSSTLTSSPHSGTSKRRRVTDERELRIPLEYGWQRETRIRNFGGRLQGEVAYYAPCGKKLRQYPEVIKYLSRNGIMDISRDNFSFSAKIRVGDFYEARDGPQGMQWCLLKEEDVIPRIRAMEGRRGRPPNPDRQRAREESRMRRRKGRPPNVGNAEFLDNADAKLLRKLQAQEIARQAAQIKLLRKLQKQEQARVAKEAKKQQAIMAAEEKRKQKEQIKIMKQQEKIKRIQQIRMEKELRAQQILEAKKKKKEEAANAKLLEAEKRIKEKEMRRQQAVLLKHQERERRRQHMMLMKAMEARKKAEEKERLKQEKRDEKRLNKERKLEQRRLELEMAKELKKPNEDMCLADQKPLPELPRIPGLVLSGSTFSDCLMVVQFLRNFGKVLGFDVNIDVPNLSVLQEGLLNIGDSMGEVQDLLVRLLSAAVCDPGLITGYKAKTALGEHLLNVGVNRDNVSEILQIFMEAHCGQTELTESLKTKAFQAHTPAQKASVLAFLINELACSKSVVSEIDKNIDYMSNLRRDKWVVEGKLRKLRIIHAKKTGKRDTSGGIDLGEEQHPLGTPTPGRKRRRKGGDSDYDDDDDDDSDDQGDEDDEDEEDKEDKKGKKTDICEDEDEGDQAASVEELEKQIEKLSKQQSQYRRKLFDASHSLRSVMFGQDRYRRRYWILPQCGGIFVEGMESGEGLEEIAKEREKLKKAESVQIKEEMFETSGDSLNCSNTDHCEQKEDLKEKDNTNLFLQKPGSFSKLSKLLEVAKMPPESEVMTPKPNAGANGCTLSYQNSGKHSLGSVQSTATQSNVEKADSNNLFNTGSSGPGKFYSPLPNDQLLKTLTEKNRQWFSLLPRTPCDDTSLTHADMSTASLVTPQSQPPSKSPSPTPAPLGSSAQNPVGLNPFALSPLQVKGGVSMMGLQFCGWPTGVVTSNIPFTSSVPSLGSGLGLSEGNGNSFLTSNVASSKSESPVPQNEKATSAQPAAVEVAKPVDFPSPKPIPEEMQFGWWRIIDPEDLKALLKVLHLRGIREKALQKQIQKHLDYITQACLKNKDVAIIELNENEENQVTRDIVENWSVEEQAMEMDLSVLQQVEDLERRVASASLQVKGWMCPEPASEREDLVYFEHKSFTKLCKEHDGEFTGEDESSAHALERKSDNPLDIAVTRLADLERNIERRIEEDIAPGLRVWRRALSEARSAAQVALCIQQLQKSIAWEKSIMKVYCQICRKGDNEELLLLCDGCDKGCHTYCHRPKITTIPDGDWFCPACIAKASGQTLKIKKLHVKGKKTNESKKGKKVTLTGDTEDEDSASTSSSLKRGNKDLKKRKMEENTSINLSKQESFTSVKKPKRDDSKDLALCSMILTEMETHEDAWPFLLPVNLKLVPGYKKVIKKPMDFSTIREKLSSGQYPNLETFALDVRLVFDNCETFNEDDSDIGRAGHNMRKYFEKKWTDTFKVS
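In this displacement format the biotinylated H3(5-23) peptide acetylated at Lys14 serves as ligand at 50 nM, with BAZ2B at 50 nM in PBS pH 7.4 containing 0.01% Tween-20. Donor and acceptor beads are 10 ug/mL final.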
JMJD2A Tudor = qHTS Assay for Inhibitors of JMJD2A-Tudor Domain; Lysine-specific demethylase 4A (Homo sapiens), O75164; AlphaScreen JMJD2A-Tudor / H3K4me3 peptide binding; Potency, µM (titrated, usually from 114 µM), for inactives: at the highest dose activity change, negative = inhibition, actives largely listed as inhibitors; 390,000 compounds, 4.4% hits; further: potency means the concentration at half of the fitted maximal effect; on the % scale 0 is the no-effect control and ±100 the full control effect; nearly all actives have a fitted effect of over 50% in size
L3MBTL1 block = qHTS Assay for the Inhibitors of L3MBTL1. Lethal(3)malignant brain tumor-like protein 1 (Homo sapiens), Q9Y468. AlphaScreen L3MBTL1–H3K9me1 peptide binding. Potency, µM (series often up to 57.1 µM), for the others: top-dose activity, negative = inhibition, hits mostly inhibitors. 230,000 compounds, 0.66% hits; further: potency means the concentration at half of the fitted maximal effect; on the % scale 0 is the no-effect control and ±100 the full control effect; nearly all actives have a fitted effect of over 60% in size
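AlphaScreen assay: L3MBTL1 (50 nM final) was preincubated 30 min at room temperature with biotinylated H3(1-15)K9me1 peptide (75 nM final), then 30 min with library compounds; streptavidin donor and nickel chelate acceptor beads (10 ug/mL final) added, 30 min dark.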
HP1b chromo inh = HTS for Inhibitors of HP1-beta Chromodomain Interactions with Methylated Histone Tails; Chromobox protein homolog 1 (Homo sapiens), P83916; AlphaScreen HP1-beta / biotin-H3K9me3 peptide binding; Potency, µM (highest dose often 114 µM), inactives show at the top dose activity change, negative = inhibition, hits mostly inhibitors; 390,000 compounds, 0.56% hits; AID 540317, 2011; further: potency means the concentration at half of the fitted maximal effect; nearly all actives have a fitted effect of over 70% in size
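Compound inhibition of the preformed complex between 50 nM HP1-beta and 50 nM biotinylated H3K9me3 peptide was read by AlphaScreen. Buffer was PBS pH 7.4 with 0.01% Tween-20. Incubations ran 30 min at room temperature, with 10 ug/mL donor/acceptor beads.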
KDM4E inh = qHTS Assay for Inhibitors of Human Jumonji Domain Containing 2E (JMJD2E). Lysine-specific demethylase 4E (Homo sapiens), B2RXH2. JMJD2E catalytic domain, FDH-coupled NADH fluorescence (FDH is formaldehyde dehydrogenase). Potency, µM (titrated, usually from 57.1 µM), for the others: at the highest dose activity change, negative = inhibition, actives largely listed as inhibitors. 230,000 compounds, 1.6% hits. AID 2147, 2009; active means well fitted inhibition curve with a large enough effect, not every such curve was filed as active; inconclusive means small, poorly fitted or top-dose-only effect, or another doubt; inactive means no such curve, though single readings can be large or run the other way;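 further: potency means the concentration at half of the fitted maximal effect; 0% = wells with enzyme and -100% = buffer wells without enzyme; nearly all actives have a fitted effect of over 50% in size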
Active calls of the source: *; ? = inconclusive; . = no result shown; ! = a repeat was not active; [ ] = another dose, or the depositor's remark. Unless noted, the call rests on the fitted dose curve; in most records, active means well fitted inhibition curve with a large enough effect; inconclusive means small, poorly fitted or top-dose-only effect; inactive means no such curve, though single readings can be large or run the other way.

SMILES | PI5P4K alpha inh | BAZ2B block | JMJD2A Tudor | L3MBTL1 block | HP1b chromo inh | KDM4E inh
Oc1ccc(/C=N/N2CCCCC2)cc1O | -4.1 | ? | ? | . | ? | .
c1ccc(Nc2nc(-c3ccccn3)cs2)cc1 | 2.9 | 39.8µM* | ? | . | 11.0% | 9.0%
COc1ccc(-n2ncc(C(=O)N3CCN(c4ncccn4)CC3)c2C2CCN(C(=O)OC(C)(C)C)CC2)cc1 | . | 7.8%[57.1 µM] | -11.3% | . | 9.4% | .
Cc1ccc(S(=O)(=O)N2CCOCC2)cc1NC(=O)c1cc(-c2ccccn2)nc2ccccc12 | 4.8 | -15.0% | -4.4%[11.4 µM] | 1.9% | 6.4% | 0.6%
Cc1ccc(N2C(=O)N3[C@H](c4ccc(F)cc4)[C@@H]4C(=O)N(C5CCCCC5)C(=O)[C@@H]4[C@]3(C)C2=O)cc1 | -65.5* | -13.9% | -17.9% | 2.8% | 38.4% | .
N#C/C(=C/c1cn[nH]c1-c1ccc(Br)cc1)C(=O)O | -76.4* | -10.9% | -9.3% | . | 9.5% | -7.0%
Cc1cc(C)c(C)c(OCC(=O)Nc2ccc(S(=O)(=O)Nc3nc(C)cc(C)n3)cc2)c1 | . | -14.6% | -21.5% | . | 11.7% | .
Cc1cc(/C(=N/O)C(C)(C)NO)ccc1Cl | 2.1 | -8.4% | 20µM* | 4.1% | -17.9% | -7.7%
Cc1ccc(/C=N/n2c(C3CCCCC3)n[nH]c2=S)s1 | -4.3 | -2.8% | -11.7% | -4.0% | 3.7% | 2.6%
COc1ccccc1C1c2[nH]c3ccccc3c2CCN1Cc1cnc(C)s1 (stereo unspecified) | -0.1 | -10.3% | -0.8%[11.4 µM] | -2.1% | 20.8% | ?
COc1ccc(C(C[N+](=O)[O-])c2c(C)[nH]n(-c3ccccc3)c2=O)cc1 (stereo unspecified) | 1.3 | -22.6% | 89.1µM* | . | ? | .
CC/C(O)=C(/C#N)c1nnc2n1CCCCC2 | . | 79.4µM* | 28.2µM* | -3.4% | 21.2% | -19.4%
COc1cc2nc(N3CCN(C(=O)[C@H]4COc5ccccc5O4)CC3)nc(N)c2cc1OC | 0.0 | ? | -29.5% | . | 15.9% | .
CC(C)CCNC(=O)c1cc(-c2ccc(Br)s2)nc2ccccc12 | . | 0.9% | -14.0% | . | 19.7% | .
Cc1ccc(C(=O)NC(=S)Nc2ccc(N3CCOCC3)cc2)cc1C | -23.6 | 20µM* | 50.1µM* | -17.5%[11.4 µM] | ? | -13.8%
CC(=O)C1=C(O)C(=O)OC1c1ccc(C)cc1 (stereo unspecified) | -4.3 | -13.8% | -16.7% | . | 20.4% | -9.9%
COc1cccc(/C=N/n2c(C3CCCCC3)n[nH]c2=S)c1O | -15.7 | -32.0% | 25.1µM* | . | 16.3% | .
O=C(COC(=O)c1cnccn1)c1ccc(Cl)cc1 | 2.7 | ? | 5.8% | -24.6% | 48.9% | -5.3%
C=CCNC(=O)C1CC1(c1cccc(C)c1)c1cccc(C)c1 (stereo unspecified) | 5.4 | . | -3.6% | . | 19.5% | .
O=[S+]1([O-])N=C(Oc2cccnc2)c2ccccc21 | . | . | 2.1% | . | . | .
COc1ccccc1CNC(c1ccccc1)c1ccccc1 | 1.3 | 51.3% | 49.2% | 34.4% | 121.5% | .
O=C1CCCC(O)=C1C(C#Cc1ccccc1)C1=C(O)CCCC1=O | ? | 0.3% | 15.8µM* | 0.8% | ? | ?
Cc1ccccc1OCC(=O)Nc1cccc(C(=O)OCc2cc(=O)n3c(C)csc3n2)c1 | . | -4.4% | -19.5% | . | -2.3% | .
O=C(Nc1ccccc1Br)C1CCN(S(=O)(=O)c2cccs2)CC1 | 6.7 | . | 3.4% | 4.1% | 40.9% | .
CC(CN1CCCC1)OC(=O)c1ccccc1Cl (stereo unspecified) | -4.2 | 6.4% | -20.0% | 3.1% | 10.2% | .
O=C(COC(=O)/C=C/c1ccco1)NCc1ccc2c(c1)OCO2 | -28.2 | 70.8µM* | -19.2% | -3.7% | -0.3% | -13.1%
